Sampled rows, rich in hits. Any-hit rate of the full collection: about 1.6%.
JMJD2C inh – blocks human GASC-1 demethylase activity | AID 2099 | 330,000 tested, 0.069% active | Q9H3R0 | inhibition, % at 2.35 µM | GST-JMJD2C(1-420) H3K9me3 demethylation, DELFIA europium;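 active = more than half of a compound's replicate wells show inhibition beyond 50%, single wells judged on their own value; inconclusive = some, but no more than half, of replicates pass 50% inhibition; inactive = no replicate passes 50% inhibition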;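 note: signal counts dimethyl H3K9 product captured on neutravidin plate; 0% = median of DMSO wells and 100% = 0.3 times that DMSO median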
PREPL inhibitor – inhibitors of human prolyl oligopeptidase-like enzyme PREPL. 320,000 tested, 0.68% active. inhibition, % at 5.96 µM. Q4J6C6. recombinant PREPL, fluorescence polarization activity-based probe;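 note: 0% = enzyme with DMSO and 100% = wells lacking enzyme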
Target sequence (Q4J6C6 whole entry, looked up): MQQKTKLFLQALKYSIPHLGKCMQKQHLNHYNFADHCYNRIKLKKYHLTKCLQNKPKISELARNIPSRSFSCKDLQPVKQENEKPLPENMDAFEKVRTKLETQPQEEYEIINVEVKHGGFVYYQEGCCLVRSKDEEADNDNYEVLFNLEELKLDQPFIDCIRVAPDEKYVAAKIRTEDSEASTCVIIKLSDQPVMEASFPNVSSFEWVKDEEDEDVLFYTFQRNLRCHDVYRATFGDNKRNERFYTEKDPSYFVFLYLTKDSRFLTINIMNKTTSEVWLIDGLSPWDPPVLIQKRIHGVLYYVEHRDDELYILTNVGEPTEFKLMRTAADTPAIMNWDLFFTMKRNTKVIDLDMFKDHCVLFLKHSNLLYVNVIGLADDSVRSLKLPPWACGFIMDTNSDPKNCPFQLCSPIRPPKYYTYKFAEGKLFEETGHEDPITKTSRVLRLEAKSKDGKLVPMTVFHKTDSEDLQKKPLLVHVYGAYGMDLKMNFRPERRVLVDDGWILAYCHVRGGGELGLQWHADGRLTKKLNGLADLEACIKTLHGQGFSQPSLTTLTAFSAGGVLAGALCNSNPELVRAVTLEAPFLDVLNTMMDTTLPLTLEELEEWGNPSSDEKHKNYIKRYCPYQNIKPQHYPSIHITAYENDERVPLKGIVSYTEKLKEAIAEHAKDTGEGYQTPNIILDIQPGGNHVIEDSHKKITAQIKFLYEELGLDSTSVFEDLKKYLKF
DSG3 Ab inh – inhibitors of pemphigus antibody binding to human desmoglein-3; P32926; DSG3-coupled beads, scFv-anti-DSG3-GFP binding, flow cytometry; stronger effect = lower value; binding (percent of control), % at 10 µM; 310,000 tested, 0.48% active; AID 588358;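 active = binding more than 3 SD below its plate's average and above zero; inconclusive = below that plate limit but binding exactly zero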;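 note: hits lower antibody fragment binding to DSG3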
VLA-4 inh – inhibition in a human VLA-4 binding assay; VLA-4 expressing cells, ligand binding flow cytometry; 330,000 tested, 0.2% active; AID 2557; P13612; inhibition, % (about 7 µM as worked out from the volumes in the protocol); in the data active = inhibition above about 50%
GRK2 aptamer HTS – human GRK2 inhibition via aptamer displacement; bead flow cytometry, FAM-aptamer displacement from GRK2; inhibition of aptamer binding, % at 10 µM; AID 488847; P25098; 330,000 tested, 0.59% active;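 active = inhibition of aptamer binding above 40%, roughly 3 SD of noise, on plates passing a quality check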;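 note: median bead fluorescence of bound FAM aptamer so fluorescent compounds give negative values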
PREPL inh cf – human PREPL inhibition, confirmation. inhibition, % at 5.96 µM. recombinant PREPL, fluorescence polarization activity probe. shares compounds with PREPL inhibitor. 2,000 tested, 67% active;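 note: 0% = protein with DMSO and 100% = wells lacking protein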
Starred values were filed as active, the others as inactive; i = inactive; u = inconclusive; x = no result given. Cut-off read from the data, not from the text of the source, unless noted: active = inhibition above about 43%; inactive = the rest.

SMILES	JMJD2C inh	PREPL inhibitor	DSG3 Ab inh	VLA-4 inh	GRK2 aptamer HTS	PREPL inh cf
COc1cc(OC)c(OC)cc1CNc1nnnn1C	12	5	111	3	1	x
O=S1(=O)CC2NC(=S)N(c3cccc(Br)c3)C2C1 (stereo not drawn)	-2	3	106	-2	4	x
COc1ccc(-n2c(-c3ccccc3)cc3c2CCCC3=O)cc1	-17	49*	104	-6	1	41
COc1ccccc1COC(=O)CN1C(=O)NC2(CCCCC2C)C1=O (stereo not drawn)	x	x	103	x	x	x
S=C(Nc1cccc(Cl)c1Cl)N1CCC2(CC1)OCCO2	-1	6	103	0	5	x
CN(C)c1ccc(C(CNC(=O)c2ccc(-c3ccccc3)cc2)N2CCOCC2)cc1 (stereo not drawn)	-11	47*	119	-5	0	65*
CCN(CC)CCn1c(=N)n(CC(O)c2ccc(OC)c(OC)c2)c2ccccc21 (stereo not drawn)	4	44*	105	-3	0	43
Cc1ccc2nc3c(cc(C(=O)NCCc4ccccc4)c(=N)n3CCCN3CCOCC3)c(=O)n2c1	-19	53*	99	-2	0	56*
CCN(CC)CCCN1C=C2C(=O)C(C)(OC(=O)CCC(=O)OC)C(=O)C(Br)=C2C=C1c1ccc(OC)cc1 (stereo not drawn)	3	70*	97	15	9	60*
O=C(Nc1ccc(-c2nc3ccccc3[nH]2)cc1)c1ccco1	i	7	87	8	1	x
O=C(C1=C[C@@H](c2ccc3c(c2)OCO3)C[C@@H](OCCCCO)O1)N1CCN(Cc2ccc3c(c2)OCO3)CC1	6	50*	99	4	0	49*
COc1cc(C(=O)Nc2ccc(C#N)cc2)c([N+](=O)[O-])cc1OC	-10	-5	103	0	0	x
CCOc1ccc(S(=O)(=O)Nc2cccc(C(=O)NCCCn3ccnc3)c2)cc1	x	13	100	9	5	x
O=C(CC1CCCC1)Nc1ccc(Cl)c(S(=O)(=O)N2CCOCC2)c1	7	5	118	10	1	x
Cc1ccc([N+](=O)[O-])cc1NC(=O)c1ccc2c(c1)OCO2	13	-2	99	-4	2	x
CCCn1c(CN2CCCCC2C)nc2c1c(=O)n(C)c(=O)n2C (stereo not drawn)	0	2	107	-6	0	x
O=C1Nc2ccccc2S/C1=C/Nc1cccc(Cl)c1	26	45*	96	-13	0	33
CCCCC(=O)NCCc1ccc(S(N)(=O)=O)cc1	-185	-1	98	-92	6	x
O=S(=O)(c1ccc(-c2csc(=Nc3ccccc3)n2CCCN2CCOCC2)cc1)N1CCOCC1	-20	44*	118	14	0	52*
O=S(=O)(Nc1cc2nc3ccccc3nc2n1Cc1ccccc1)c1ccc(Cl)cc1	-3	50*	95	-23	11	42
Fc1ccccc1Cc1noc(CN(Cc2ccccn2)CC2CCCO2)n1 (stereo not drawn)	2	51*	114	-5	3	8
COc1cc(C(=O)NCC2CCCO2)ccc1OCc1ccc(Cl)cc1Cl (stereo not drawn)	1	44*	81*	3	0	43
C#CCOCCOCCOCCNc1nc(N2CCN(C(=O)CCCCCCCCCCNC(=O)[C@H](CCCCN)n3cc(CCO)nn3)CC2)nc(N2CCN(C(=O)CCCCCCCCCCNC(=O)[C@H](CCCN=C(N)N)n3cc(C[C@@H](C)CC)nn3)CC2)n1	16	56*	120	-9	0	57*
COc1ccc(S(=O)(=O)N(C)C)cc1NC(=O)COC(=O)Cn1cnc2ccccc2c1=O	-7	5	x	16	2	x
CN(C)c1ccc(N=C/C=C2\N(C)c3ccccc3C2(C)C)cc1	-2	70*	169	-188	0	68*
SMILES	JMJD2C inh	PREPL inhibitor	DSG3 Ab inh	VLA-4 inh	GRK2 aptamer HTS	PREPL inh cf
CCC1CCCCN1CCCNC(=O)c1ccc2nc(N3CCCCC3)sc2c1 (stereo not drawn)	9	16	111	0	0	x
O=C(CN1CCc2ccccc21)NCc1ccc2c(c1)OCO2	-1	11	106	5	1	x
O=C(C1=C[C@@H](c2ccccc2)C[C@@H](OCCCCO)O1)N1CCN(Cc2ccc3c(c2)OCO3)CC1	-3	57*	104	-8	0	43
COC(=O)CCC(=O)OC1(C)C(=O)C2=CN(c3ccc(OC)cc3)C(c3ccc(OC)cc3)=CC2=C(Br)C1=O (stereo not drawn)	12	37	88	-12	20	x
Cc1cccn2c(=O)c3cc(C(=O)NCCc4ccccc4)c(=N)n(CCCn4ccnc4)c3nc12	2	66*	105	6	4	58*
O=C(c1ccc2nc(N3CCOCC3)sc2c1)N1CCCC1	-3	11	104	34	5	x
c1ccc(C(c2nnnn2Cc2ccco2)N2CCN(c3nc4ccccc4s3)CC2)cc1 (stereo not drawn)	21	44*	97	6	1	41
COc1ccc(C(C)=O)cc1CN1C(=O)NC2(CCCCCCC2)C1=O	4	-7	101	1	0	x
COc1ccc(-c2[nH]c(-c3ccccc3)nc2SCC(=O)Nc2nccs2)cc1	x	8	105	5	2	x
O=C(NCCCn1ccnc1)C1CCN(S(=O)(=O)c2cc([N+](=O)[O-])ccc2Cl)CC1	-3	47*	93	10	x	41
N#CC1=C(N)N(c2ccccc2)C(c2ccccc2)C1(C#N)C#N (stereo not drawn)	4	46*	106	15	0	19
Cc1ccc2c(c1)c1c(n2CC(O)CNC(CO)(CO)CO)CCCC1 (stereo not drawn)	2	10	108	6	0	x
Cc1c(CN(C)C)c2c(n1Cc1ccccc1)C(=O)c1ccc(Br)cc1-2	-7	54*	x	26	0	50*
CCN(CC)c1ccc(-c2sc(Nc3ccccc3)n[n+]2-c2ccc(F)cc2)cc1	19	54*	392	i	0	66*
CCN1C(=O)[C@H]2[C@@H](c3ccc(-c4ccc(Cl)c(Cl)c4)cc3)N[C@@](C)(C(=O)OC)[C@H]2C1=O	u	46*	106	5	1	43

Assay outcomes as filed in PubChem BioAssay.
